Experimental findings from PubChem BioAssay (NCATS) are described below.

Records with an inconclusive call do not appear. The source made the active and inactive calls. Calls follow the shape of the dose curve; as a rule, active = well fitted curve in the direction sought with a large enough effect; inconclusive = small, poorly fitted or top-dose-only effect, or another doubt; inactive = no such curve, though single readings can be large; an effect the other way counts as inactive or inconclusive.

A short description of test [1]: Quantitative High-Throughput drug screen in 47 multiple myeloma cell lines against the NCATS MIPE library collection: KMS26_JCRB cell viability assay (AID 1918975). Also: nearly all actives have a fitted effect of over 45% in size. An outline of the steps: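 Viability readout: CellTiter-Glo luminescence following 5 min room-temperature incubation with reagent. Prior exposure: 48 h, 37C, humidified 5% CO2, 500 cells per well.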
The nature of test [2]: Quantitative High-Throughput drug screen in 47 multiple myeloma cell lines against the NCATS MIPE library collection: MMM1_PLB cell viability assay (AID 1918976). Also: nearly all actives have a fitted effect of over 35% in size. In outline:
(§1)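 MIPE 4.0 approved/investigational drugs; 500 cells/well; 48 h 37 °C humidified 5% CO2; CTG luminescence readout; DMSO = 100%, media = 0% viability.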

A short description of test [3]: Quantitative High-Throughput drug screen in 47 multiple myeloma cell lines against the NCATS MIPE library collection: MOLP8_DSMZ cell viability assay (AID 1918977). Also: nearly all actives have a fitted effect of over 45% in size. An outline of the steps: as §1
The nature of test [4]: Quantitative High-Throughput drug screen in 47 multiple myeloma cell lines against the NCATS MIPE library collection: NCIH929_DSMZ cell viability assay (AID 1918978). Also: nearly all actives have a fitted effect of over 35% in size. In outline: as §1
A short description of test [5]: Quantitative High-Throughput drug screen in 47 multiple myeloma cell lines against the NCATS MIPE library collection: OCIMY1_PLB cell viability assay (AID 1918979). Also: nearly all actives have a fitted effect of over 35% in size. As to viability: series mostly up to about 46 µM. An outline of the steps: as §1
Test [6] in a line: Quantitative High-Throughput drug screen in 47 multiple myeloma cell lines against the NCATS MIPE library collection: MM1S_ATCC cell viability assay (AID 1918980). Also: nearly all actives have a fitted effect of over 45% in size. An outline of the steps:
as §1

Test [7] can be described thus: Quantitative High-Throughput drug screen in 47 multiple myeloma cell lines against the NCATS MIPE library collection: MM1R_ATCC cell viability assay (AID 1918981). Also: nearly all actives have a fitted effect of over 35% in size. In outline: as §1
A short description of test [8]: Quantitative High-Throughput drug screen in 47 multiple myeloma cell lines against the NCATS MIPE library collection: LP1_DSMZ cell viability assay (AID 1918982). Also: nearly all actives have a fitted effect of over 35% in size. An outline of the steps:
as §1

A short description of test [9]: Quantitative High-Throughput drug screen in 47 multiple myeloma cell lines against the NCATS MIPE library collection: KMS28PE_JCRB cell viability assay (AID 1918983). Also: nearly all actives have a fitted effect of over 35% in size. In outline: as §1
Test [10] is described as follows: Quantitative High-Throughput drug screen in 47 multiple myeloma cell lines against the NCATS MIPE library collection: L363_DSMZ cell viability assay (AID 1918984). Also: nearly all actives have a fitted effect of over 40% in size. In outline:
as §1
Potency is read from the fitted curve at half-maximal effect.

`CN1CCC(CNc2ccc3ncc(-c4cccc(OC(F)(F)F)c4)n3n2)CC1`: the Potency in test [1] is 18700 nM (active); in test [2], 18700 nM (active); in test [3], 18700 nM (active); in [4], 7430 nM (active); in test [5], 20900 nM (active); in test [6], 7430 nM (active). Further, the Potency in test [7] was 20900 nM (active); in test [8], 26400 nM (active); in test [9] it was 18700 nM (active); in test [10] it was 7430 nM (active).
Regarding `COc1c(OCCCN2CCOCC2)ccc2c3n(c(=NC(=O)c4cnc(N)nc4)nc12)CCN3`, the Potency in test [1] was 407 nM (active); in test [2], 51.2 nM (active); in [3] it was 28.8 nM (active); in test [4], 12.9 nM (active); in [5], 20.4 nM (active); in test [6], 91.1 nM (active). Besides, the Potency in test [7] is 81.2 nM (active); in test [9], 64.5 nM (active).
On to `O=C(Nc1cn[nH]c1-c1nc2ccc(CN3CCOCC3)cc2[nH]1)NC1CC1`, for which the Potency in [1] was 4690 nM (active); in [2], 5900 nM (active); in test [3], 2640 nM (active); in [4], 1180 nM (active); in test [5], 10500 nM (active); in test [6], 1870 nM (active). The Potency in test [7] is 2960 nM (active); in test [8], 4690 nM (active); in test [9], 7430 nM (active); in test [10] it was 2640 nM (active).
Turning to `Nc1ncnc2c1c(-c1cccc(OCc3ccccc3)c1)cn2C1CC(CN2CCCC2)C1` (stereo unspecified), the Potency was 4690 nM (active) in [1]; 1050 nM (active) in test [2]; 16600 nM (active) in test [3]; 83.3 nM (active) in test [4]; 10500 nM (active) in [5]; 1870 nM (active) in test [6]. The Potency was 1660 nM (active) in [7], 5900 nM (active) in test [8], 1050 nM (active) in test [9] and 332 nM (active) in test [10].
With `CC(C)CC(=O)Nc1n[nH]c2c1CN(C(=O)C1CCN(C)CC1)C2(C)C`, the Potency in [1] was 3320 nM (active); in test [2], 4690 nM (active); in [3], 418 nM (active); in test [4], 743 nM (active); in test [5] it was 16600 nM (active); in [6], 66.2 nM (active). Further, the Potency was 662 nM (active) in test [7], 1870 nM (active) in test [8], 1180 nM (active) in test [9] and 833 nM (active) in test [10].
For `COc1cc2nccc(Oc3ccc(NC(=O)C4(C(=O)Nc5ccc(F)cc5)CC4)cc3)c2cc1OC`, the Potency in test [1] was 23500 nM (active); in test [2], 2350 nM (active); in [3] it was 14800 nM (active); in test [4], 16600 nM (active); in test [5], 26400 nM (active); in test [6], 590 nM (active). Besides, the Potency was 1870 nM (active) in test [7] and 20900 nM (active) in test [8].
`Cc1ccc(-c2ncn(-c3ccc(Nc4nccc(-c5cccc(N6CCOCC6)c5)n4)cc3)n2)cn1`: the Potency was 469 nM (active) in test [1]; 2350 nM (active) in [2]; 93.5 nM (active) in test [3]; 264 nM (active) in test [4]; 662 nM (active) in test [5]; 148 nM (active) in test [6]. Moreover, the Potency is 105 nM (active) in test [7], 132 nM (active) in [8], 148 nM (active) in test [9] and 74.3 nM (active) in [10].
As to `CN1CC[C@@H](c2c(O)cc(O)c3c(=O)cc(-c4ccccc4Cl)oc23)[C@@H](O)C1`, the Potency was 105 nM (active) in [1]; 187 nM (active) in test [2]; 52.6 nM (active) in [3]; 74.3 nM (active) in [4]; 187 nM (active) in test [5]; 93.5 nM (active) in [6]. The values for the Potency in [8] and in test [9] were 66.2 nM (active) and 132 nM (active), respectively.
For the molecule `O=C(CCCCCCNC(=O)c1cnc(N(c2ccccc2)c2ccccc2)nc1)NO`, the Potency is 5260 nM (active) in [1]; 5260 nM (active) in [2]; 4180 nM (active) in test [3]; 5900 nM (active) in test [4]; 13200 nM (active) in test [5]; 6620 nM (active) in test [6]. Further, the Potency in test [8] is 5900 nM (active); in test [9], 7430 nM (active); in test [10] it was 4690 nM (active).
In the case of `CCN(CC)CCNC(=O)c1ccc2nc(-c3ccccc3)c(-c3ccc(CN4CCC(n5c(=O)[nH]c6ccccc65)CC4)cc3)nc2c1`, the Potency in test [1] is 14800 nM (active); in test [2], 26400 nM (active); in [3] it was 16600 nM (active); in [4] it was 743 nM (active); in [5], 20900 nM (active); in test [6] it was 8330 nM (active). Moreover, the Potency in test [8] was 18700 nM (active); in [9], 23500 nM (active); in [10], 418 nM (active).
`CN(C)CCCN=c1c2ccccc2n(C)c2[nH]c(=O)n(C)c(=O)c12`: the Potency in test [1] is 26400 nM (active); in [2] it was 16600 nM (active); in [3], 6620 nM (active); in test [4] it was 11800 nM (active); in test [6], 3720 nM (active).
On to `COC(=O)Nc1ccc(-c2nc(N3CCOCC3)c3cnn(C4CCN(Cc5cccnc5)CC4)c3n2)cc1`, for which the Potency in test [1] is 2960 nM (active); in [2], 83.3 nM (active); in test [3] it was 59 nM (active); in [4], 74.3 nM (active); in test [5] it was 4690 nM (active); in test [6], 118 nM (active). Besides, the Potency in test [7] is 1480 nM (active). The Potency result in test [10] is “inactive”.
On to `C#Cc1cccc(Nc2ncnc3cc(OC)c(OCCCCCCC(=O)NO)cc23)c1`, for which the Potency was 105 nM (active) in test [1]; 418 nM (active) in test [2]; 166 nM (active) in [3]; 93.5 nM (active) in [4]; 23.5 nM (active) in test [6]; 166 nM (active) in test [7]. In addition, the Potency in [8] was 743 nM (active); in test [9], 118 nM (active); in test [10] it was 52.6 nM (active).
Regarding `CCCCCN(CCC12CC3CC(CC(C3)C1)C2)C(=O)NCCCc1ccncc1`, the Potency in test [1] was 20900 nM (active); in [2], 20900 nM (active); in test [3] it was 20900 nM (active); in [4], 18700 nM (active); in [6] it was 18700 nM (active); in test [7], 23500 nM (active). Further, the Potency in test [9] was 20900 nM (active). Also, in test [5], the Potency result was “inactive”.
Consider `CC(C)c1cc(C(=O)N2Cc3ccc(CN4CCN(C)CC4)cc3C2)c(O)cc1O`, for which the Potency is 235 nM (active) in test [1]; 418 nM (active) in [2]; 148 nM (active) in test [3]; 166 nM (active) in [4]; 418 nM (active) in test [5]; 332 nM (active) in [6]. For the same molecule, the Potency in test [7] was 418 nM (active); in test [9], 332 nM (active); in test [10], 59 nM (active).
